Experimental data: PubChem BioAssay AID2289 (National Center for Advancing Translational Sciences (NCATS), 2010)
Where “and” joins values, the source holds several entries; their conditions need not be identical. Identical values can stand only once. Screen size: about 340,000 compounds; about 3,300 (0.97%) were called active. Inconclusive results (about 9%) are left out. Calls come from the whole dose curve; as a rule, active = well fitted inhibition curve with a large enough effect; inconclusive = small, poorly fitted or top-dose-only effect, or effect the other way; inactive = flat fitted curve, though single readings scatter. The list shows a part of the results.

Assay: qHTS Assay for Modulators of miRNAs and/or Inhibitors of miR-21; note: nearly all actives have a fitted effect of over 55% in size
Conditions: HeLa miR-21-FLuc reporter, luciferase luminescence, 48 h; actives lower the signal
Summary of the method: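 Luminescence from a firefly luciferase reporter carrying a miR-21 binding site downstream, stably expressed under a CMV promoter in HeLa cells that make miR-21 endogenously, reports miRNA modulation after 48 h compound exposure up to approximately 40uM final.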
Potency is the fitted concentration of half-maximal effect.

Potency, active:
O=C(Nc1cccc(F)c1)Nc1ccc2c(c1)CCC2 0.736 µM, Cn1ccc(NC(=O)Nc2ccc(Cl)cc2Cl)n1 3.69 µM, N/C(Cc1cccc2ccccc12)=N\OC(=O)Cc1cccs1 11.7 µM, COC(=O)c1ccc(COc2ccc(C(C)(C)C)cc2)o1 10.4 µM, c1ccc(SCc2nc3ccccc3s2)nc1 3.69 µM, c1ccc2c(c1)ccc1nnc(SCc3ccc4c(c3)OCCO4)n12 16.5 µM, O=S(=O)(Cc1cc(-c2ccccc2Cl)no1)c1ccccc1 5.21 µM, Cc1cc(C)cc(N(CC(=O)Nc2ccc(-c3nc4ccc(C)cc4s3)cc2)S(C)(=O)=O)c1 3.29 µM, N/C(=N\OC(=O)Cc1cccs1)c1ccc(Br)cc1 16.5 µM, N/C(=N\OC(=O)COc1ccc(Cl)cc1Br)c1ccncc1 1.65 µM, O=C(Nc1ccc2c(c1)CCC2)C1COc2ccccc2O1 (stereo not given) 1.47 µM, O=C(O)c1ccccc1C(=O)NNc1cccc(Cl)n1 5.85 µM, Nc1nccc(/C=C/c2ccc(Cl)cc2)n1 2.07 µM, COC(=O)c1sccc1N/N=C/c1ccc(OC)c(OC)c1OC 6.56 µM, CC(/C=N/NC(=O)Cc1cccs1)=C\c1ccccc1 6.56 µM, CNc1oc(/C=C/c2ccccc2)nc1C#N 3.29 µM, CCCOc1ccc(-c2csc(N)n2)cc1[N+](=O)[O-] 5.21 µM, COc1cccc(CN=C2Nc3ccccc3CS2)c1 4.65 µM, CC(=O)c1sc(-c2ccc(F)cc2F)nc1C 14.7 µM, COc1ccc(CNC(=O)Nc2cccc(Cl)c2)cc1 3.69 µM, S=C(NCCc1ccccc1)NCCc1ccccc1 2.61 µM, COc1ccc(-c2nn(-c3ccccc3)cc2N)cc1 3.69 µM, CCS(=O)(=O)N1Cc2ccccc2CC1C(=O)Nc1nccs1 (stereo not given) 14.7 µM, CCn1c2ccccc2c2nc3cc(C(=O)O)ccc3nc21 9.27 µM, CCCCOc1ccc2c(c1)C(=O)c1cc(O)ccc1-2 5.85 µM, Cc1cccc(C)c1NC(=O)c1c[nH]c2ccccc12 3.69 µM, COc1cc(/C=N/Nc2ccccc2C(F)(F)F)ccc1O 16.5 µM, CCOC(=O)c1ccc(NC(=O)c2oc3ccc4c(c3c2C)C(=O)CC(C)(CC)O4)cc1 (stereo not given) 0.208 µM, O=C1/C(=C\Nc2ccc(Cl)cc2)CCN1c1ncccn1 1.31 µM, Cc1ccc(-c2nc3ccccn3c2Nc2ccc3c(c2)OCCO3)s1 1.85 µM, O=C(N=C1N=C2C=CC(Br)=CN2Cc2ccccc21)c1ccc([N+](=O)[O-])cc1[N+](=O)[O-] 3.69 µM, COc1ccc(C(=O)OCCc2ccc(O)cc2)cc1 6.56 µM, O=C(Nc1ccc(Cl)cc1)c1ccc(-c2ccccn2)s1 0.736 µM, O=C1c2ccccc2-c2nc3ccccc3cc21 1.47 µM, Cc1cc(C)c(C#N)c(SCc2nnc(-c3ccccc3[N+](=O)[O-])o2)n1 3.69 µM, Cc1nc2cc(NC(=O)C3COc4ccccc4O3)ccc2s1 (stereo not given) 4.14 µM, FC(F)(F)c1ccc(NCc2ccccn2)nc1 13.1 µM, CCC(=O)N1CCC(c2ccc(OC)cc2)=N1 13.1 µM, Cc1ccc(O)c(NC(=S)NC(=O)CC(C)C)c1 5.85 µM, Cc1cc(C)n2cc(CSc3nc4ccccc4s3)nc2n1 4.65 µM, Cc1ccc2scc(N3CCCC(C)C3)c(=O)c2c1 (stereo not given) 6.56 µM, O=c1cc(-c2ccccc2)oc2ccc(O)cc12 3.29 µM, CN(C)c1ccc(/C=C(/C#N)C(=O)NCc2ccccc2)o1 14.7 µM, CCc1ccc(-n2nnc(-c3nc(-c4cccs4)no3)c2N)cc1 1.17 µM, CCOc1ccc(CNC(=O)c2ccc(NC(=O)c3nsc4ccccc34)cc2)cc1 1.85 µM, CC1C2CC(C/C2=N/NC(=O)c2cccs2)C1(C)C (stereo not given) 5.21 µM, O=C(N/N=C1/CC2C=CCC12)c1ccco1 (stereo not given) 5.21 µM, Cc1ccc(C2=N/C(=C/N3CCOCC3)C(=O)O2)cc1 6.56 µM, COc1ccc(C2=NN(S(C)(=O)=O)C(c3ccc4nccnc4c3)C2)cc1 (stereo not given) 7.36 µM, O=C(NC(=S)Nc1ccc(Cl)cc1)c1ccccc1 4.65 µM, CCn1ncc(/C=C/C(=O)c2ccccc2)c1C 5.21 µM, Cc1ccc(-c2nnc(/C=C/c3ccccc3)o2)cc1 0.329 µM, Brc1ccc2oc3c(N4CCOCC4)ncnc3c2c1 4.65 µM, O=C(Cn1cnc2ccccc2c1=O)c1ccc(Cl)cc1 7.36 µM, CCOc1ccc(/C=N/Nc2ccccn2)cc1OC 5.21 µM, Cc1ccccc1-c1nc2cc(NC(=O)C3CC3)ccc2o1 0.414 µM, Fc1ccc(-c2nc(-c3cnccn3)no2)c(Cl)c1 0.464 µM, Fc1ccc(-n2c(-c3ccc4c(c3)OCO4)n[nH]c2=S)cc1Cl 16.5 µM, COc1ccccc1C(=O)Nc1nnc(SCC(=O)NC2CCCC2)s1 0.414 µM, O=C(NCCc1ccccc1)Nc1ccc(Cl)cc1 1.65 µM, COc1ccccc1Nc1nc(N)nc(CSC(=S)N2CCOCC2)n1 16.5 µM, Cc1cccc(-c2noc(-c3cc(C(C)C)[nH]n3)n2)c1 0.464 µM, CC(=O)c1sc(NC(=O)c2ccc(C(C)(C)C)cc2)nc1C 0.826 µM, C#CCNC(=O)/C=C/c1ccc(C)cc1 8.26 µM, COc1ccccc1-c1cc(C(=O)NC2CCCC2)no1 14.7 µM, Cc1cc(C(=O)CSc2ccc3c(c2)OCCO3)c(C)n1C1CC1 7.36 µM, Nc1nc(N2CCN(C(=O)c3ccco3)CC2)nc2ccccc12 14.7 µM, Cc1nc(NC(C)C)c2cnn(CCc3ccccc3)c2n1 14.7 µM, CC(=O)Nc1ccc2nc(-c3cccs3)[nH]c2c1 9.27 µM, CCc1ccccc1OCC(=O)Nc1ccc2c(c1)OCCO2 5.21 µM, O=C(Nc1ccccc1)c1ccc(-c2ccccc2)s1 1.85 µM, CCc1ccc(C(=O)Nc2ccc3nc(C)ccc3c2)cc1 3.29 µM, O=C(COc1ccc2c(c1)CCC2)N1CCc2ccccc21 3.29 µM, CN(C)c1ncnc2sc(-c3ccccc3)cc12 14.7 µM, COc1ccc2nc(NC(=O)c3cccnc3SC)sc2c1 2.93 µM, Clc1ccccc1OCc1nnc(-c2ccccc2)o1 7.36 µM, CC(=O)c1ccc(NC(=O)c2ccc(C)c(Br)c2)cc1 0.826 µM, O=C(O)CCc1ccc(S(=O)(=O)Nc2ccccc2C(=O)NCCc2ccccc2)cc1 6.56 µM, c1ccc(N2CCN(c3cnc4ccccc4n3)CC2)cc1 1.04 µM, O=C(CCN1C(=O)c2ccccc2C1=O)Nc1ccc(-c2nc3ccccc3s2)cc1 0.261 µM, COc1ccc(N=Nc2ccc(N)nc2N)cc1 2.61 µM, Cc1ccc(Nc2nc(C)cs2)cc1 6.56 µM, O=C(Nc1ccc2c(c1)OCCO2)C1CC1c1ccccc1 (stereo not given) 7.36 µM, Cc1cc(SCC(=O)c2ccccc2)nc(=O)[nH]1 4.14 µM, COc1cc(N/N=C/c2ccc(N(C)C)cc2)ncn1 0.208 µM, COc1ccc(/C=N/NC(=O)c2ccoc2C)cc1O 6.56 µM, O=C(Cc1noc2ccccc12)Nc1ccccn1 14.7 µM, Cc1ccc2nc(-c3ccc(NC(=O)CCN4C(=O)c5ccccc5C4=O)cc3)sc2c1 0.0927 µM, CC(=O)c1ccc(OCc2cc(C(=O)N3CCOCC3)no2)cc1 18.5 µM, Cc1nc2c(-c3ccc(F)cc3)cnn2c(N)c1-c1ccc(F)cc1 0.414 µM, CCCc1cc(C(=O)NNC(=S)Nc2cccc(C)c2)cs1 3.69 µM, O=C(CSc1ccc(-c2ccccc2)nn1)c1ccccc1 16.5 µM, COc1ccccc1NC(=O)c1cc2ccc3cccnc3c2[nH]1 2.33 µM, O=C(O)c1ccc(N/N=C/c2ccc(-c3ccc(Cl)cc3Cl)o2)cc1 18.5 µM, Cc1c(C(=O)N2C[C@@H](C)O[C@@H](C)C2)oc2c(F)cccc12 13.1 µM, CN1CCC(Oc2ccc(Sc3ccccc3)cc2)CC1 5.21 µM, COc1ccc(CN(C(=O)c2cc3ccccc3oc2=O)C2CCS(=O)(=O)C2)cc1OC (stereo not given) 5.85 µM and 13.1 µM, CC(C)Oc1cccc(C(=O)NC(=S)Nc2cccnc2)c1 13.1 µM, O/N=C/c1ccc(OCc2ccccc2F)c(Cl)c1 0.464 µM, O=C(NCc1ccco1)c1cc(-c2ccccc2)on1 7.36 µM, CCc1ccc2nc(N3C(=O)C(O)=C(C(=O)c4ccco4)C3c3cccs3)sc2c1 (stereo not given) 6.56 µM, Cc1ccnc(NC(=S)NC(=O)c2ccco2)c1 1.17 µM, CN(CC(=O)NCCc1ccccc1)Cc1ccco1 14.7 µM, CCOc1ccc(/C=N/NC(=O)c2ccoc2C)cc1OC 7.36 µM, Cc1ccc(NC(=O)c2cc3ccccc3oc2=N)cc1 0.0736 µM, CCOc1ccc(NC(=O)Nc2cc(C)ccc2F)cc1 1.85 µM, Cc1ccc(NC(=O)Cc2noc3ccccc23)cc1 7.36 µM, Cc1nn(-c2ccc3ccccc3c2)c(=O)c2ccccc12 2.93 µM, c1ccc(-c2onc3cc4c(cc23)OCCO4)cc1 2.07 µM, Oc1ccc(-c2csc(Nc3ccccn3)n2)cc1O 2.61 µM
